For 22 compounds, activity, negative = inhibition and Potency results are on record in PubChem BioAssay (NCATS).

The nature of experiment [1]: qHTS profiling for inhibitors of Plasmodium falciparum proliferation (AID 504749).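 For activity, negative = inhibition: 0% = DMSO vehicle and full inhibition = artemisinin control.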 Note: nearly all actives have a fitted effect of over 60% in size. As to conditions: P. falciparum in erythrocytes, SYBR Green DNA, 72 h. Summed up: (§1)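 Readout was DNA-dye fluorescence from lysed cultures, ex 485/em 535 nm. Parasitized red cells had grown 72 h with compound; data scaled between 0.29 uM artemisinin and DMSO wells and corrected using vehicle-only plates.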
(Quantitative high-throughput screening tests each substance at several concentrations.)

The test system of a further experiment is 3D7. The experiment is described as above. The following applies: P. falciparum in erythrocytes, SYBR Green DNA, 72 h; series mostly up to 28.7 µM. A digest of the protocol: as §1
A further experiment deals with 7G8. Described as above. As to conditions: P. falciparum in erythrocytes, SYBR Green DNA, 72 h; series mostly up to 28.7 µM. A digest of the protocol:
as §1

For another experiment, the system named is AA1029. Described as above. The following applies: P. falciparum in erythrocytes, SYBR Green DNA, 72 h; series mostly up to 28.7 µM. A digest of the protocol:
as §1

A further experiment has as its system AS120. The experiment is described as above. As to conditions: P. falciparum in erythrocytes, SYBR Green DNA, 72 h; series mostly up to 28.7 µM. A digest of the protocol: as §1
In the next experiment the test system is ATS189. The experiment is described as above. As to conditions: P. falciparum in erythrocytes, SYBR Green DNA, 72 h; series mostly up to 28.7 µM. A digest of the protocol: as §1
Where [2] appears, read: at 28.7 µM (top of the series), parasite line A.
Setting [3] is: at 28.7 µM (top of the series), parasite line B.
The mark [4] stands for this setting: at 12.8 µM (top of the series), parasite line A.
Setting [5] is: at 12.8 µM (top of the series), parasite line B.

Records with an inconclusive call do not appear. Values without a mark were called inactive. Active and inactive are the calls of the source. Calls come from the whole dose curve; as a rule, active = well fitted inhibition curve with a large enough effect; inconclusive = small, poorly fitted or top-dose-only effect; inactive = flat fitted curve, though single readings scatter.
Potency is the fitted concentration of half-maximal effect.

Consider `c1cc2c(c(N3CCNCC3)c1)OCCO2`, for which the figures for the activity, negative = inhibition in experiment [1] (setting [2]) and in experiment [1] (setting [3]) were 8.64% and 11.7%, respectively. Further, the Potency entry in the experiment with 3D7, in the experiment with 7G8, in the experiment with AA1029, in the experiment on AS120 and in the experiment with ATS189 was “inactive” in each case.
On to `NC(=O)CN1CCCC1=O`, for which the figures for the activity, negative = inhibition in experiment [1] (setting [4]) and in experiment [1] (setting [5]) were -0.277% and 13.3%, respectively. Besides, the Potency result with 3D7, with 7G8, with AA1029, with AS120 and with ATS189 was “inactive” each time.
As for `Oc1ccc2[nH]cc(CCCCN3CC=C(c4ccccc4)CC3)c2c1`, the Potency in the experiment on 7G8 is 3.98 µM (active).
In the case of `CCC1(c2ccccc2)CCC(=O)NC1=O` (stereo not drawn), the activity, negative = inhibition in experiment [1] (setting [2]) was 14.1%; in experiment [1] (setting [3]) it was 13.3%. In addition, the Potency result in the experiment with 3D7, in the experiment on AA1029, in the experiment on AS120 and in the experiment with ATS189 was “inactive” in each case.
In the case of `COP(=O)(OC)OC=C(Cl)Cl`, the activity, negative = inhibition is 5.3% in experiment [1] (setting [2]) and 13.3% in experiment [1] (setting [3]). Also, the Potency entry in the experiment with 3D7, with AA1029, in the experiment with AS120 and with ATS189 was “inactive” in each case.
`O=C(NC(=O)c1c(F)cccc1F)Nc1cc(Cl)c(OC(F)(F)C(F)C(F)(F)F)cc1Cl` (stereo not drawn): in the experiment with AS120, the Potency is 8.91 µM (active).
In the case of `CN1CCc2cc(Cl)c(O)cc2[C@H]2c3ccccc3CC[C@@H]21`, in experiment [1] (setting [3]), the activity, negative = inhibition was -29.7%. Moreover, the Potency with 7G8 is 11.2 µM (active).
For the compound `CCNc1nc(Cl)nc(NCC)n1`, the activity, negative = inhibition in experiment [1] (setting [2]) was 3.24%. For the same compound, the Potency entry in the experiment on 3D7, in the experiment on 7G8, with AA1029, in the experiment on AS120 and in the experiment with ATS189 was “inactive” throughout.
As to `CC(C)[N+](C)(CCC(C(N)=O)(c1ccccc1)c1ccccc1)C(C)C`, the activity, negative = inhibition in experiment [1] (setting [4]) is -4.63%; in experiment [1] (setting [5]) it was 4.79%. The Potency entry with 3D7, with AA1029, with AS120 and in the experiment on ATS189 was “inactive” in each case.
Take `CN1C[C@@H](NS(=O)(=O)N(C)C)C[C@@H]2c3cccc4c3c(cn4C)C[C@H]21`: the activity, negative = inhibition is -15.7% in experiment [1] (setting [2]) and -6.34% in experiment [1] (setting [3]). The Potency result in the experiment on 3D7, with 7G8, in the experiment on AS120 and in the experiment with ATS189 was “inactive” throughout.
`O=C1NCN(c2ccccc2)C12CCN(CCCOc1ccc(F)cc1)CC2`: the activity, negative = inhibition in experiment [1] (setting [3]) was -11.5%. Besides, the Potency entry in the experiment with 3D7 was “inactive”. In addition, in the experiment with 7G8, the Potency was 11.2 µM (active).
With `CC[C@]1(O)CC[C@H]2[C@@H]3CCC4=CCCC[C@@H]4[C@H]3CC[C@@]21C`, in the experiment on 3D7, the Potency result was “inactive”. In the experiment with 7G8, the Potency is 7.94 µM (active).
Take `ClC1=C(Cl)C2(Cl)C(CBr)CC1(Cl)C2(Cl)Cl` (stereo not drawn): the activity, negative = inhibition is -10.4% in experiment [1] (setting [2]) and -10.5% in experiment [1] (setting [3]). The Potency result with AA1029, in the experiment on AS120 and in the experiment on ATS189 was “inactive” throughout.
On to `CN1C(=O)[C@@H](NC(=O)c2cc3ccccc3[nH]2)N=C(c2ccccc2)c2ccccc21`, for which, in the experiment with 7G8, the Potency is 11.2 µM (active).
On to `C#C[C@]1(O)CC[C@H]2[C@@H]3CCC4=CC(=O)CCC4=C3C=C[C@@]21CC`, for which the Potency in experiment [1] (parasite line B) was 6.31 µM (active); in the experiment on 3D7 it was 7.94 µM (active); in the experiment on 7G8 it was 11.2 µM (active).
For the compound `CC(C)(O)C(Cl)(Cl)Cl`, the Potency in experiment [1] (parasite line A) is 11.2 µM (active); in experiment [1] (parasite line B) it was 12.6 µM (active); in the experiment with 3D7 it was 2 µM (active); in the experiment with 7G8, 0.316 µM (active); with AA1029, 12.6 µM (active); in the experiment with AS120 it was 4.47 µM (active). In addition, the Potency in the experiment with ATS189 is 3.16 µM (active).
With `CCN(CC)CCOC(=O)C(C)(c1ccccc1)c1ccccc1`, the activity, negative = inhibition in experiment [1] (setting [2]) was -27.7%. Also, the Potency entry with 3D7 is “inactive”. Moreover, the Potency with 7G8 was 5.01 µM (active); in the experiment on AA1029 it was 4.47 µM (active).
For `C[C@]12Cc3nonc3C[C@@H]1CC[C@@H]1[C@@H]2CC[C@@]2(C)[C@H]1CC[C@]2(C)O`, the activity, negative = inhibition in experiment [1] (setting [3]) was -29.5%. Moreover, the Potency entry with 3D7, with AA1029, in the experiment on AS120 and in the experiment on ATS189 was “inactive” throughout.
Turning to `CC(C)NCC(O)c1ccc(N)c(C#N)c1` (stereo not drawn), the activity, negative = inhibition was 10.9% in experiment [1] (setting [2]) and -9.32% in experiment [1] (setting [3]). The Potency entry with 3D7, in the experiment on 7G8, in the experiment on AA1029, with AS120 and with ATS189 was “inactive” throughout.
For `COCC(=O)N(c1c(C)cccc1C)C(C)C(=O)OC` (stereo not drawn), the Potency result with 3D7, with 7G8 and with AA1029 was “inactive” throughout.
Consider `COP(=O)(OC)C(O)C(Cl)(Cl)Cl` (stereo not drawn), for which the activity, negative = inhibition in experiment [1] (setting [3]) is 2.48%. Moreover, the Potency entry with 3D7, in the experiment on 7G8, with AA1029 and in the experiment with ATS189 was “inactive” throughout.
Turning to `Cc1c(Cl)c(=O)oc2cc(OP(=O)(OCCCl)OCCCl)ccc12`, the Potency in experiment [1] (parasite line A) was 8.91 µM (active); in the experiment on 7G8, 12.6 µM (active); in the experiment with AA1029 it was 11.2 µM (active); with AS120, 11.2 µM (active); in the experiment on ATS189 it was 11.2 µM (active).
